# Test results as given in ChEMBL document CHEMBL2218924, “A broad activity screen in support of a chemogenomic map for kinase signalling research and drug discovery” (Biochem J, 2013).
# Experiments:
# [1] = molecular target: T1, CDK3/cyclin E (Homo sapiens) (UniProt P24864+O96020+Q00526); conditions: at 1 µM
# [2] = molecular target: T1, CDK3/cyclin E (Homo sapiens); conditions: at 10 µM
# [3] = molecular target: T2, Cyclin-dependent kinase 5/CDK5 activator 1 (Homo sapiens) (UniProt Q00535+Q15078); conditions: at 1 µM
# [4] = molecular target: T2, Cyclin-dependent kinase 5/CDK5 activator 1 (Homo sapiens); conditions: at 10 µM
# [5] = molecular target: T2, Cyclin-dependent kinase 5/CDK5 activator 1 (Homo sapiens); conditions: at 1 µM; remark: listed apart in the source
# [6] = molecular target: T2, Cyclin-dependent kinase 5/CDK5 activator 1 (Homo sapiens); conditions: at 10 µM; remark: listed apart in the source
# [7] = molecular target: T3, CDK6/cyclin D3 (Homo sapiens) (UniProt P30281+Q00534); conditions: at 1 µM
# [8] = molecular target: T3, CDK6/cyclin D3 (Homo sapiens); conditions: at 10 µM
# [9] = molecular target: T4, Cyclin-dependent kinase 7/ cyclin H (Homo sapiens) (UniProt P51946+P50613); conditions: at 1 µM
# [10] = molecular target: T4, Cyclin-dependent kinase 7/ cyclin H (Homo sapiens); conditions: at 10 µM
# T1 sequence (O96020 whole entry, looked up): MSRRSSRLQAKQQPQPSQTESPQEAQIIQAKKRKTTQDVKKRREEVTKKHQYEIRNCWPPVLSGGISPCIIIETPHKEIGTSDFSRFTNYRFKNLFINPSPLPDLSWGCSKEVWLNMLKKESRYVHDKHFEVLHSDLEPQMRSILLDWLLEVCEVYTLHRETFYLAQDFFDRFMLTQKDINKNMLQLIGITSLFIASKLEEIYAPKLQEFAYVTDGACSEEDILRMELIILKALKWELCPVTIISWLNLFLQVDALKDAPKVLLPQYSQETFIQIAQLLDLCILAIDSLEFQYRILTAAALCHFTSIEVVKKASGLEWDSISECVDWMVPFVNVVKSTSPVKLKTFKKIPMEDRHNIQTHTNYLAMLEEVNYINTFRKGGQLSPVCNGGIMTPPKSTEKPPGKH
# T1 sequence (P24864 whole entry, looked up): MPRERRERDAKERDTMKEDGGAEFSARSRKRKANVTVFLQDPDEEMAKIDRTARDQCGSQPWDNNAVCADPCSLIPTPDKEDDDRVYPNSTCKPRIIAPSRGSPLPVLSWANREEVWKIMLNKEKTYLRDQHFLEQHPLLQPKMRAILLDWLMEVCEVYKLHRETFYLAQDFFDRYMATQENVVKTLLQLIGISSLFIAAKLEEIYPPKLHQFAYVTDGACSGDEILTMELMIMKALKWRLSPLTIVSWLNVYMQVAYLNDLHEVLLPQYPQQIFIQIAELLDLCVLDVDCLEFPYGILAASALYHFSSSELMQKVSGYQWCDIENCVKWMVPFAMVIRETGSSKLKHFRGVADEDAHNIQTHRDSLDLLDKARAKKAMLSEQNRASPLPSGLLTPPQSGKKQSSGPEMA
# T1 sequence (Q00526 whole entry, looked up): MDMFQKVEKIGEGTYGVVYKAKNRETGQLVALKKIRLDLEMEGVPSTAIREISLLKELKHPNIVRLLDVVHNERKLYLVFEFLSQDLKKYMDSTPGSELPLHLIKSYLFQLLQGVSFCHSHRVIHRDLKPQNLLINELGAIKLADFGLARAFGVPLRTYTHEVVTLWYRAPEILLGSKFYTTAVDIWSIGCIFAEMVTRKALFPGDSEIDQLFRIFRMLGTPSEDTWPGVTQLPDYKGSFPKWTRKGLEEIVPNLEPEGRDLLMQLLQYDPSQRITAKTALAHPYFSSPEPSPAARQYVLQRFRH
# T2 sequence (Q00535 whole entry): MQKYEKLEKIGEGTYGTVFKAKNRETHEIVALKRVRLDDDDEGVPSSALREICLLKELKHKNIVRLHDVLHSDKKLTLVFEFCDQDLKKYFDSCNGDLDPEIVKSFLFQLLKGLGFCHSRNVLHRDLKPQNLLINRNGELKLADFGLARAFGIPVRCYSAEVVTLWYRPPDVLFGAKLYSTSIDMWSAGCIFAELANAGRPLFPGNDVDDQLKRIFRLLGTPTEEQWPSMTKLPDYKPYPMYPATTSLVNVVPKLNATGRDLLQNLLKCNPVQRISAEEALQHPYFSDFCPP
# T2 sequence (Q15078 99-307 partner limits assumed): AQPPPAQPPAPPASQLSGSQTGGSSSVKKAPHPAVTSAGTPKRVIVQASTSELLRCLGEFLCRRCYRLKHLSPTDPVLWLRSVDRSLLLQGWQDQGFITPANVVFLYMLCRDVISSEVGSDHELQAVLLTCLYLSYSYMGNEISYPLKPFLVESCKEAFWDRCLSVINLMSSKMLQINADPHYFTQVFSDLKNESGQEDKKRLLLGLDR
Structure (SMILES),residual activity [1],residual activity [2],residual activity [3],residual activity [4],residual activity [5],residual activity [6],residual activity [7],residual activity [8],residual activity [9],residual activity [10]
CCn1cnc2c(Nc3cccc(Cl)c3)nc(N[C@@H]3CCCC[C@@H]3N)nc21,6%,0%,1%,0%,0%,-1%,82%,31%,5%,-1%
COc1cc2ncnc(Nc3ccc(OCc4ccccc4)cc3)c2cc1OC,110%,100%,106%,83%,111%,102%,117%,100%,88%,96%
O=C1NC(=O)c2c1c1c3ccccc3n3c1c1c2c2ccccc2n1C1CCC3O1,46%,41%,73%,86%,75%,65%,95%,76%,,
O=C1c2ccccc2-c2nc3nnnn3nc21,,,,,,,103%,101%,,129%
COc1ccc2c(c1)/C(=C/c1cnc[nH]1)C(=O)N2,,,0%,0%,0%,0%,,,67%,18%
COc1cc(OC)c(/C=C2\C(=O)Nc3ccccc32)c(OC)c1,84%,78%,88%,85%,99%,77%,90%,77%,90%,84%
O=[N+]([O-])/C=C/c1ccc2c(c1)OCO2,87%,88%,97%,106%,91%,96%,99%,98%,81%,119%
COC(=O)[C@@]1(O)C[C@H]2O[C@]1(C)n1c3ccccc3c3c4c(c5c6ccccc6n2c5c31)C(=O)NC4,27%,2%,4%,1%,3%,1%,15%,4%,55%,16%
COc1ccc2c(c[n+](C)c3c4cc5c(cc4ccc23)OCO5)c1OC,,85%,,,89%,91%,,82%,87%,
CCc1nc(-c2ccc(OC)cc2)[nH]c1-c1ccncc1,102%,,101%,,109%,,,,,
O=C1Nc2ccc3ncsc3c2/C1=C/c1c[nH]cn1,1%,-1%,1%,0%,1%,-1%,10%,4%,15%,3%
C[S+]([O-])c1ccc(-c2nc(-c3ccc(F)cc3)c(-c3ccncc3)[nH]2)cc1 (centres undefined),108%,93%,117%,121%,120%,100%,116%,111%,118%,100%
CC(C)[C@H](CO)Nc1nc(Nc2cccc(Cl)c2)c2ncn(C(C)C)c2n1,14%,3%,0%,0%,1%,0%,98%,44%,17%,1%
c1cc(-c2cnn3cc(-c4ccc(OCCN5CCCCC5)cc4)cnc23)ccn1,,41%,55%,10%,73%,19%,68%,11%,50%,9%
N/C(=N\[N+](=O)[O-])N/N=C\c1ccc(-c2cccc([N+](=O)[O-])c2)o1,,81%,,86%,,,,,,
CN[C@@H]1C[C@H]2O[C@@](C)([C@@H]1OC)n1c3ccccc3c3c4c(c5c6ccccc6n2c5c31)C(=O)NC4,,,,2%,,,,,,
CC(C)(C)c1cc(C=C(C#N)C#N)cc(Br)c1O,109%,103%,107%,113%,96%,,113%,101%,,
O=c1[nH]c2ccccc2n1C1CCN(Cc2ccc(-c3nc4cc5[nH]cnc5cc4nc3-c3ccccc3)cc2)CC1,105%,82%,95%,77%,100%,104%,105%,103%,98%,85%
